The campaign covered roughly 5,500 compounds. About 2,000 (36%) were called active. Roughly 18% stayed inconclusive and do not appear here. Rule as the data show it: active = normalized growth mostly below about 0.91 (no sharp cut-off); inconclusive = no clear call, values can overlap the other calls; inactive = mostly above about 0.92. This is one part of the list.
Assay: chemical genetic growth profiling, strain panel (AID 1159580);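 also: tested at 20 µM; growth read once vehicle control cultures reached saturation at 30 °C; 1 = growth at the plate median or of vehicle wells; lower values mean less growth of the strain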
Details: growth OD

Measured: normalized growth

CCCCCCCCCCCCCCCCCCOCC(O)CO (stereo not drawn)
inactive: S. cerevisiae deletion strains, locus YJR043C, strain POL32, stronger effect = lower value 1.01 | S. cerevisiae deletion strains, locus YJR066W, strain TOR1, stronger effect = lower value 0.965 | S. cerevisiae deletion strains, locus YKL009W, strain mrt4, stronger effect = lower value 1.04 | S. cerevisiae deletion strains, locus YKL068W, stronger effect = lower value 1.01 | S. cerevisiae deletion strains, locus YKL085W, strain MDH1 (second series), stronger effect = lower value 0.986 | S. cerevisiae deletion strains, locus YKL085W, strain MDH1, stronger effect = lower value 0.986 | S. cerevisiae deletion strains, locus YKL160W, strain elf1, stronger effect = lower value 1.01 | S. cerevisiae deletion strains, locus YKR001C, strain vps1, stronger effect = lower value 1.04 | S. cerevisiae deletion strains, locus YKR026C, strain gcn3, stronger effect = lower value 1 | S. cerevisiae deletion strains, locus YKR091W, strain srl3, stronger effect = lower value 0.995 | S. cerevisiae deletion strains, locus YLL001W, strain dnm1, stronger effect = lower value 0.997 | S. cerevisiae deletion strains, locus YLL026W, stronger effect = lower value 0.983 | S. cerevisiae deletion strains, locus YLL041C, strain sdh2, stronger effect = lower value 0.997 | S. cerevisiae deletion strains, locus YLR027C, strain aat2, stronger effect = lower value 0.998 | S. cerevisiae deletion strains, locus YLR039C, strain RIC1, stronger effect = lower value 1.04 | S. cerevisiae deletion strains, locus YLR058C, strain SHM2, stronger effect = lower value 0.999 | S. cerevisiae deletion strains, locus YLR102C, strain apc9, stronger effect = lower value 1.01 | S. cerevisiae deletion strains, locus YLR113W, strain HOG1, stronger effect = lower value 0.995 | S. cerevisiae deletion strains, locus YLR221C, strain rsa3, stronger effect = lower value 1 | S. cerevisiae deletion strains, locus YLR258W, strain gsy2, stronger effect = lower value 0.975 | S. cerevisiae deletion strains, locus YLR262C, strain YPT6 (second series), stronger effect = lower value 1 | S. cerevisiae deletion strains, locus YLR262C, strain YPT6, stronger effect = lower value 1.01 | S. cerevisiae deletion strains, locus YLR268W, strain sec22, stronger effect = lower value 1.05 | S. cerevisiae deletion strains, locus YLR320W, strain mms22, stronger effect = lower value 0.979 | S. cerevisiae deletion strains, locus YLR330W, strain CHS5, stronger effect = lower value 1.02 | S. cerevisiae deletion strains, locus YLR342W, strain FKS1 (second series), stronger effect = lower value 1.04 | S. cerevisiae deletion strains, locus YLR342W, strain FKS1, stronger effect = lower value 0.987 | S. cerevisiae deletion strains, locus YLR357W, strain rsc2, stronger effect = lower value 0.932 | S. cerevisiae deletion strains, locus YLR370C, strain arc18, stronger effect = lower value 0.998 | S. cerevisiae deletion strains, locus YLR371W, strain rom2, stronger effect = lower value 1.02 | S. cerevisiae deletion strains, locus YLR384C, strain iki3, stronger effect = lower value 0.986 | S. cerevisiae deletion strains, locus YLR418C, strain cdc73, stronger effect = lower value 0.976 | S. cerevisiae deletion strains, locus YML016C, strain PPZ1, stronger effect = lower value 1.01 | S. cerevisiae deletion strains, locus YML032C, strain rad52, stronger effect = lower value 0.983 | S. cerevisiae deletion strains, locus YML120C, strain ndi1, stronger effect = lower value 1.01 | S. cerevisiae deletion strains, locus YML124C, strain tub3, stronger effect = lower value 1 | S. cerevisiae deletion strains, locus YMR058W, strain fet3, stronger effect = lower value 0.999 | S. cerevisiae deletion strains, locus YMR078C, strain ctf18, stronger effect = lower value 1 | S. cerevisiae deletion strains, locus YMR125W, strain sto1, stronger effect = lower value 0.955 | S. cerevisiae deletion strains, locus YMR129W, stronger effect = lower value 0.989 | S. cerevisiae deletion strains, locus YMR205C, strain PFK2, stronger effect = lower value 0.96 | S. cerevisiae deletion strains, locus YMR223W, strain ubp8, stronger effect = lower value 1.01 | S. cerevisiae deletion strains, locus YMR231W, strain pep5, stronger effect = lower value 0.993 | S. cerevisiae deletion strains, locus YMR263W, strain SAP30, stronger effect = lower value 1 | S. cerevisiae deletion strains, locus YMR307W, strain GAS1, stronger effect = lower value 1.01 | S. cerevisiae deletion strains, locus YNL067W, strain RPL9B, stronger effect = lower value 1.01 | S. cerevisiae deletion strains, locus YNL071W, strain lat1, stronger effect = lower value 1 | S. cerevisiae deletion strains, locus YNL128W, strain TEP1, stronger effect = lower value 1.02 | S. cerevisiae deletion strains, locus YNL183C, strain NPR1, stronger effect = lower value 0.974 | S. cerevisiae deletion strains, locus YNL209W, strain ssb2, stronger effect = lower value 0.999 | S. cerevisiae deletion strains, locus YNL233W, strain BNI4, stronger effect = lower value 1.01 | S. cerevisiae deletion strains, locus YNL248C, strain rpa49, stronger effect = lower value 1.01 | S. cerevisiae deletion strains, locus YNL250W, strain rad50, stronger effect = lower value 1 | S. cerevisiae deletion strains, locus YNL271C, strain bni1, stronger effect = lower value 1 | S. cerevisiae deletion strains, locus YNL298W, strain CLA4, stronger effect = lower value 1 | S. cerevisiae deletion strains, locus YNL307C, strain MCK1, stronger effect = lower value 1.01 | S. cerevisiae deletion strains, locus YNL322C, strain KRE1 (second series), stronger effect = lower value 0.998 | S. cerevisiae deletion strains, locus YNR049C, strain mso1, stronger effect = lower value 0.995 | S. cerevisiae deletion strains, locus YNR052C, strain pop2, stronger effect = lower value 0.999 | S. cerevisiae deletion strains, locus YOL012C, strain htz1 0.72 | S. cerevisiae deletion strains, locus YOL147C, strain pex11, stronger effect = lower value 1 | S. cerevisiae deletion strains, locus YOR001W, strain rrp6, stronger effect = lower value 0.996 | S. cerevisiae deletion strains, locus YOR061W, strain CKA2, stronger effect = lower value 1 | S. cerevisiae deletion strains, locus YOR069W, strain VPS5, stronger effect = lower value 1.01 | S. cerevisiae deletion strains, locus YOR070C, strain gyp1, stronger effect = lower value 0.997 | S. cerevisiae deletion strains, locus YOR080W, strain dia2, stronger effect = lower value 0.977 | S. cerevisiae deletion strains, locus YOR083W, strain WHI5, stronger effect = lower value 1.02 | S. cerevisiae deletion strains, locus YOR106W, strain vam3, stronger effect = lower value 1.01 | S. cerevisiae deletion strains, locus YOR136W, strain idh2, stronger effect = lower value 1.02 | S. cerevisiae deletion strains, locus YOR144C, strain elg1, stronger effect = lower value 1.01 | S. cerevisiae deletion strains, locus YOR184W, strain ser1, stronger effect = lower value 0.995 | S. cerevisiae deletion strains, locus YOR231W, strain MKK1, stronger effect = lower value 1 | S. cerevisiae deletion strains, locus YOR265W, strain rbl2, stronger effect = lower value 0.987 | S. cerevisiae deletion strains, locus YOR270C, strain vph1, stronger effect = lower value 1.03 | S. cerevisiae deletion strains, locus YOR290C, strain snf2, stronger effect = lower value 0.973 | S. cerevisiae deletion strains, locus YOR316C, strain cot1, stronger effect = lower value 0.997 | S. cerevisiae deletion strains, locus YPL051W, strain arl3, stronger effect = lower value 1.01 | S. cerevisiae deletion strains, locus YPL078C, strain atp4, stronger effect = lower value 1.01 | S. cerevisiae deletion strains, locus YPL106C, strain sse1, stronger effect = lower value 0.953 | S. cerevisiae deletion strains, locus YPL240C, strain hsp82, stronger effect = lower value 0.985 | S. cerevisiae deletion strains, locus YPL241C, strain CIN2, stronger effect = lower value 0.998 | S. cerevisiae deletion strains, locus YPL256C, strain CLN2, stronger effect = lower value 0.983 | S. cerevisiae deletion strains, locus YPR119W, strain clb2, stronger effect = lower value 1 | S. cerevisiae deletion strains, locus YPR141C, strain kar3, stronger effect = lower value 1 | S. cerevisiae deletion strains, locus YPR163C, strain tif3, stronger effect = lower value 1.02 | S. cerevisiae deletion strains, locus YPR167C, strain met16, stronger effect = lower value 1.02 | S. cerevisiae deletion strains, strain wtn01, stronger effect = lower value 1.04 | S. cerevisiae strains, strain wild type, stronger effect = lower value 0.995

— PubChem BioAssay AID1159580 (chemical genetic matrix, 2015)
